hcDAF-12 act: H. contortus DAF-12 activation, primary screen. activation, % at 6.8 µM. HEK293 hcDAF-12 lit1-tk-luc reporter, luminescence; 0% DMSO, 100% Δ7-dafachronic acid. actives 1.4% (n = 370,000);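 active means activation above the mean of all tested compounds plus 3 SD, cut at about 5.5% in these data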;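 further: 100% = response to 3 µM Δ7-dafachronic acid high control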
DAX1 inh-1: inhibitors of DAX1 repression of SF-1 activated StAR promoter | AID 652010 | HEK293T StAR-luciferase reporter, SF-1/DAX-1 repression relief | inhibition, % at 6.8 µM | actives 1.1% (n = 370,000);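 active means inhibition above the mean over all tested compounds plus 3 SD, cut at about 3.6% in these data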;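 further: 0% = DAX-1 cells with DMSO and 100% = cells lacking DAX-1 with DMSO; higher inhibition means more luminescence from relief of DAX-1 repression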
ssDAF-12 act: activators of S. stercoralis DAF-12 nuclear receptor; actives 1% (n = 370,000); HEK293 ssDAF-12/GRIP1 lit1-tk-luc reporter, luminescence; % of 3 µM dafachronic acid response; activation, % at 6.8 µM;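 active means activation above the mean over all tested compounds plus 3 SD, cut at about 0.9% in these data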;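 further: 0% = DMSO-only wells and 100% = 3 µM delta7-dafachronic acid wells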
PolyA inh: inhibitors of polyadenylation in S. cerevisiae; S. cerevisiae SKY197-pL101 polyadenylation reporter, beta-gal luminescence; efflux-impaired pdr1/pdr3 knockout yeast; score 100 = 6 SD above DMSO; activity score, % at 12 µM; actives 0.02% (n = 300,000); AID 1875;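 active means lowest replicate activity score at least 50, where 100 means six control SD above control mean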;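 further: yeast exposed to compound for 9 h at 30 °C; higher score means more reporter readthrough which indicates perturbed polyadenylation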
DAX1 inh-2: NR0B1 (DAX1) inhibition; P51843; HEK293 Gal4-DAX1 luciferase reporter, luminescence; inhibition, % at 6.75 µM; actives 0.99% (n = 340,000);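 active means inhibition above the mean over all tested compounds plus 3 SD, cut at about 4.2% in these data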;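 further: 0% = DAX1-transfected cells with DMSO and 100% = empty-vector control cells with DMSO; inhibition shows as a rise in luminescence from relieved DAX1 repression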
Target sequence (P51843 207-470 limits assumed): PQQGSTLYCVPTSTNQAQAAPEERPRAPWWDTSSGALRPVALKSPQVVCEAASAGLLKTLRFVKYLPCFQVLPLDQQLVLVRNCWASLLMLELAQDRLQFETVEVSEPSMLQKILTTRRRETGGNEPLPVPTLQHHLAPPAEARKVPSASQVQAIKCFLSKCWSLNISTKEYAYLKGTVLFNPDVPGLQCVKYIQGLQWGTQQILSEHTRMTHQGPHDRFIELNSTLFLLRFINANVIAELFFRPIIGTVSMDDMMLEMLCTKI
hgDAF12 agonist: hgDAF-12 agonism, primary luciferase screen; HEK293 GAL4-hgDAF12 UAS-luciferase reporter, agonist luminescence; normalized to butyrate control; activation, % at 6.8 µM; actives 1.8% (n = 370,000); AID 687014;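 active means activation above a cutoff set at the mean of all screened compounds plus 3 SD, cut at about 10% in these data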;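 further: 0% = DMSO wells and 100% = sodium butyrate wells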
An asterisk follows results filed as active; . = not tested or not shown; ! = repeats disagree. Sampled rows, rich in hits. Any-hit rate of the full collection: about 4.1%.

SMILES | hcDAF-12 act | DAX1 inh-1 | ssDAF-12 act | PolyA inh | DAX1 inh-2 | hgDAF12 agonist
Cc1ccc2[nH]c(CNC(=O)c3ccc(F)cc3)cc2c1 | 1.0 | 0.7 | 1.0* | 6.5 | 1.0 | -1.2
CCCCN1CN2Cc3cc(F)ccc3C2CS1(=O)=O (stereo not drawn) | -0.9 | 0.2 | -0.2 | . | . | 2.1
Cc1ccc(OCC(=O)Nc2ccccc2F)cc1 | 4.3 | 1.6 | 0.1 | -7.9 | 6.1* | 12.8*
c1ccc(Cn2ccc3ccc(-c4ccc5ccn(Cc6cccc(-c7ccsc7)c6)c5c4)cc32)cc1 | 1.0 | -1.1 | -0.5 | . | . | 2.5
CC(C)c1ccc(N2C(=O)CC(NNC(=O)c3cccnc3)C2=O)cc1 (stereo not drawn) | 0.1 | 0.1 | -0.9 | 2.7 | 5.6* | 1.2
CC1CC(C)CN(CCCNC(=O)CN2C(=O)CSc3ccc(S(=O)(=O)N4CCCCC4)cc32)C1 (stereo not drawn) | 2.4 | 3.6* | -1.4 | 3.3 | 0.9 | 0.9
Cc1ccccc1C(=O)N=c1sccn1C | 0.6 | 0.1 | -1.2 | -1.4 | 2.2 | 2.0
CS(=O)(=O)c1cccc(-c2nnc(NC(=O)CCS(=O)(=O)c3ccccc3)o2)c1 | 0.9 | 0.7 | -0.4 | 7.7 | 4.6* | 3.3
COc1ccc(-c2cc(C(=O)OC3CCOC3=O)c3ccccc3n2)cc1 (stereo not drawn) | 0.4 | -0.2 | -1.2 | -0.3 | -0.4 | 0.8
C(#CSCc1ccccc1)SCc1ccccc1 | 1.4 | -0.2 | -0.5 | . | 4.3* | 0.4
O=c1cc(-c2ccsc2)oc2cc(-c3ccc4c(c3)OCO4)ccc12 | 0.6 | -0.5 | -1.5 | . | 4.7* | -0.2
Cc1ccccc1C(=O)n1ccc2ccc(-c3ccc4ccn(Cc5ccc(C#N)cc5)c4c3)cc21 | -0.3 | -1.5 | -0.4 | . | . | -1.1
Nc1nc(-c2ccc3c(c2)OCCO3)cs1 | 3.6 | 1.6 | -0.7 | 1.2 | 1.9 | 5.6
COc1ccc(-c2cc(-c3nnc(SCC(=O)Nc4cccc(Cl)c4C)n3N)[nH]n2)cc1 | -3.6 | -1.5 | -0.2 | . | . | -0.6
O=C(Nc1nccs1)c1cccc(N2C(=O)C3C4C=CC(C4)C3C2=O)c1 (stereo not drawn) | -0.7 | 0.0 | -1.4 | 7.8 | -1.3 | 0.1
O=c1c2ccccc2nnn1Cc1ccco1 | 0.3 | -0.7 | -1.0 | . | . | -2.8
COC(=O)[C@]12C[C@H](CC(=O)NCc3cccc(C(F)(F)F)c3)C(=O)N(Cc3ccc4c(c3)OCO4)C1=C[C@H](C(C)(C)C)O[C@@H]2C | 1.9 | -0.1 | -1.3 | . | . | 2.2
C=CCc1ccccc1OCC(O)CNC(C)C (stereo not drawn) | -0.8 | 0.7 | -0.1 | 23.0 | -0.3 | -1.2
CCN(CC)CCNc1ncnc2c1sc1nc(N3CCOCC3)c3c(c12)CC(C)(C)SC3 | -2.1 | 0.4 | 1.1* | 3.2 | -0.5 | -1.1
Cc1ccc(NC(=O)c2ccc3nc[nH]c3c2)c(O)c1 | 6.2* | 2.9 | 0.5 | 21.4 | 1.6 | 11.2*
CCc1ccc(C(=O)NNC(=O)CC2OC(=O)c3ccccc32)cc1 (stereo not drawn) | 4.6 | 2.1 | 1.0* | -10.3 | -0.2 | 5.7
CCn1nc(C)c(Br)c1-c1nc(-c2ccc(C)cc2)no1 | 2.9 | -0.2 | 1.0* | 2.9 | . | 0.5
O=C(NCCc1ccc2c(c1)OCCO2)c1ccc(F)cc1 | -2.4 | -1.0 | -2.3 | -0.2 | -0.2 | 1.8
COc1ccc(C(=O)NNC(=O)CSc2ccccc2)cc1 | -0.1 | 1.1 | -1.7 | 17.8 | 4.5* | -2.3
C#CCNC(=O)C[C@@H]1C(=O)N2CCCC3=C2[C@@]1(C(=O)OC)CCCC3 | -2.2 | -0.5 | -0.7 | . | . | 0.7
SMILES | hcDAF-12 act | DAX1 inh-1 | ssDAF-12 act | PolyA inh | DAX1 inh-2 | hgDAF12 agonist
CN1CCN(C(=O)c2cc(=O)c3cc(Cl)cc(Cl)c3o2)CC1 | 1.4 | 0.2 | 2.0* | -6.8 | 0.1 | 0.7
COc1ccc(NC(=O)N(CCc2c(C)[nH]c3ccccc23)Cc2cccs2)cc1OC | -1.7 | -2.7 | -1.2 | . | . | 0.8
Fc1ccc2nc(N3CCOCC3)sc2c1 | 1.1 | 1.0 | -1.0 | 1.3 | 0.5 | 11.7*
COc1ccccc1Cc1c(-c2ccc(F)cc2)nc2ccc(Br)cn12 | 3.0 | 0.3 | 1.3* | . | . | 7.8
COCC(C)N=C1NN=C(c2c[nH]c3ccccc23)CS1 (stereo not drawn) | 6.2* | 1.5 | 0.5 | 13.2 | 1.3 | 8.8
Cc1ccc(-c2nc3cc(C)c(Br)c(C)n3c2Cc2ccsc2)cc1 | 5.3 | 3.7* | 1.5* | . | . | 9.0
Cc1csc(N/N=C/c2ccccn2)n1 | 6.2* | 2.3 | 1.3* | -6.8 | -1.9 | 9.3
O=C(NC(=S)Nc1nc2ccc(F)cc2s1)c1ccco1 | 5.8* | 2.0 | 2.6* | -8.4 | 1.6 | 4.7
COc1cc(OC)cc(C(=O)NCCn2ccc3ccccc32)c1 | -2.6 | 1.1 | -0.2 | -18.5 | -0.3 | 0.4
O=C(c1ccco1)N1CCN(C(=O)c2ccco2)CC1 | -2.1 | 1.1 | -0.8 | . | . | 0.0
COc1ccc(-c2nc3c4ccccc4ccn3c2Cc2ccccc2C(F)(F)F)cc1OC | 2.8 | -2.6 | -0.3 | . | . | 4.0
O=C(Cc1ccccc1)NCC1CCCO1 (stereo not drawn) | -1.2 | -0.5 | -0.5 | 16.7 | 0.1 | -0.2
COc1ccc(C(=O)CSC#N)cc1OC | -0.2 | -0.8 | -0.8 | -7.8 | 2.0 | 13.0*
O=C(N/N=C/c1ccc(OCC(=O)N2CCCCC2)cc1)c1ccccc1O | 4.6 | 1.2 | 1.7* | -9.1 | -0.2 | 5.7
CS(=O)(=O)c1ccc2nc(NC(=O)Oc3ccccc3)sc2c1 | -2.4 | -1.0 | -0.8 | 8.0 | 1.8 | 2.8
c1ccc(CSc2ccc(-c3ccccn3)nn2)cc1 | 4.9 | 3.4 | 0.4 | -20.6 | 1.5 | 12.1*
Cc1ccc(-c2nc3ccc(C)cn3c2Cc2cccc(Cl)c2)cc1 | 1.2 | 3.8* | -1.0 | . | . | 8.7
O=C1CCN(Cc2ccc(O)cc2)CCN1CCO | -0.1 | 0.3 | -0.8 | 6.9 | 1.4 | 1.5
NS(=O)(=O)c1ccc(NC(=O)c2ccc3c(c2)CCCC3)cc1 | -1.3 | 0.0 | -0.1 | 0.9 | 0.0 | 3.2
O=C(O)c1ccc(N2C(=O)CC(N3CCN(c4cccc(C(F)(F)F)c4)CC3)C2=O)cc1 (stereo not drawn) | -1.5 | 0.2 | -0.1 | -3.2 | 0.3 | -2.7
COc1ccc(C(=O)C2(C(=O)NCc3ccccc3)CC(c3ccccn3)=NO2)cc1 (stereo not drawn) | -1.2 | 0.2 | -1.1 | . | . | -3.4
O=C(O)c1cccc(-c2csc(C(O)c3ccc(F)cc3)n2)c1 (stereo not drawn) | 1.6 | 4.2* | -0.1 | . | . | 6.2
CCC(c1nnc(SCC(=O)NCCc2ccc(OC)c(OC)c2)n1Cc1ccccc1)N(C)C (stereo not drawn) | -0.4 | -0.3 | 1.2* | -7.6 | 2.8 | -0.9

Screening data as filed in PubChem.
